Results filed as inconclusive are left out. The source made the active and inactive calls. Unless noted, calls follow the shape of the dose curve; as a rule, active = well fitted curve in the direction sought with a large enough effect in the repeat runs; inconclusive = weak or mixed curves; inactive = no such curve, though single readings can be large; an effect the other way counts as inactive or inconclusive.
Columns and labels:
[1] = target: Progesterone receptor (Homo sapiens) (UniProt P06401); assay: qHTS assay to identify small molecule agonists of the progesterone receptor (PR) signaling pathway (AID 1346784; calls by dose curve; also: nearly all actives have a fitted effect of over 30% in size)
Outline: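 Using charcoal-stripped serum (2%) to limit endogenous steroids, PR-UAS-bla HEK 293T cells received compounds for 16 hr at 37C after 6 hr plating; beta-lactamase FRET fluorescence was recorded following 2 hr substrate loading at room temperature.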

[2] = target: Progesterone receptor (Homo sapiens) (UniProt P06401); assay: qHTS assay to identify small molecule antagonists of the progesterone receptor (PR) signaling pathway (AID 1346795; active = well fitted inhibition curve with a large enough effect in the signal ratio in the repeat runs, not every such curve was filed as active; the % refers to the signal ratio; also: potency is read from the fitted curve at half-maximal effect)
Outline: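 Inhibition of R5020-induced (1 nM final) beta-lactamase reporter signal in PR-UAS-bla HEK293T cells was scored by FRET fluorescence after overnight (16 hr) compound treatment.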

[3] = qHTS assay to identify small molecule agonists of the progesterone receptor (PR) signaling pathway - cell viability counter screen (AID 1346799; calls by dose curve; also: nearly all actives have a fitted effect of over 45% in size)
Outline: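 Cytotoxicity in PR-bla HEK293T cells: 16 h compound, 37C; CellTiter-Glo added post-FRET read; luminescence after 30 min RT.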

[4] = qHTS assay to identify small molecule antagonists of the TGF-beta/Smad signaling pathway - cell viability counter screen (AID 1346824); also: nearly all actives have a fitted effect of over 50% in size
Outline: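 Cytotoxicity counter-screen run in the same wells as the beta-lactamase Smad reporter read: CellTiter-Glo luminescence after 30 min at room temperature. HEK 293T SBE-bla cells had 5 hr compound exposure at 37 C with TGF-beta1 (0.25 ng/mL stock).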

[5] = qHTS assay to identify small molecule agonists of the TGF-beta/Smad signaling pathway (AID 1346859; active = well fitted activation curve with a large enough effect in the signal ratio in the repeat runs, not every such curve was filed as active; the % refers to the signal ratio; also: series mostly up to about 77 µM)
Outline: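 Stable Smad binding element-beta-lactamase HEK 293T cells; 5 hr compound exposure at 37 C under 5% CO2; 2 hr room-temperature substrate step; fluorescence excited at 405 nm, collected at 460 nm and 530 nm.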

[6] = Human pregnane X receptor (PXR) small molecule agonists, qHTS cell viability counter screen (AID 1346977); also: nearly all actives have a fitted effect of over 50% in size
Outline: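 Readout is CellTiter-Fluor fluorescence from PXR-Luc HepG2 cells. Plated cells rested 5hr, then were treated with compounds for 24hr at 37C and 5% CO2, with reagent present during the last hour.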

[7] = qHTS assay to identify small molecule agonists of the TGF-beta/Smad signaling pathway - cell viability counter screen (AID 1346829); also: top concentration of the series differs between compounds; nearly all actives have a fitted effect of over 45% in size
Outline: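 CellTiter-Glo luminescence readout; SBE-bla HEK 293T cells, overnight plating, compound 5 hr at 37 C/5% CO2, then bla substrate 2 hr RT, then CellTiter-Glo 30 min RT.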

[8] = target: Thyrotropin-releasing hormone receptor (Homo sapiens) (UniProt P34981); assay: qHTS assay to identify small molecule antagonists of the thyrotropin-releasing hormone receptor (TRHR) signaling pathway (AID 1346877; active = well fitted inhibition curve with a large enough effect in the repeat runs, not every such curve was filed as active; also: series mostly up to about 51 µM)
Outline: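 Kinetic fluorescence (3 min, 1 s resolution) following stimulation with TRH at 1 nM final; HEK293 cells bearing human TRHR; 5 min compound preincubation at RT; concentration-response over 15 points, triplicates.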

[9] = target: Thyrotropin-releasing hormone receptor (Homo sapiens) (UniProt P34981); assay: qHTS assay to identify small molecule agonists of the thyrotropin-releasing hormone receptor (TRHR) signaling pathway (AID 1346891; calls by dose curve;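 also: HEK293 cells expressing TRHR with calcium dye readout; series mostly up to about 58 µM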)
Outline: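 In 1536-format, 1500 TRHR-Hek293 cells per well grew 18 h, took up calcium dye for 2 h at 37 °C, received compound, and were read kinetically; 15-point titrations, triplicates.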

[10] = qHTS assay to identify small molecule antagonists of the progesterone receptor (PR) signaling pathway - cell viability counter screen (AID 1346798); also: series mostly up to about 92 µM; nearly all actives have a fitted effect of over 50% in size
Outline: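 ATP content as viability readout: CellTiter-Glo luminescence, 30 min room temperature, in PR-UAS-bla HEK293T cells after 16 hr compound/R5020 treatment at 37C and 5% CO2.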
% is scaled to controls: 0 for no effect and ±100 for the full control effect.

Progesterone receptor (Homo sapiens), sequence (P06401 whole entry, looked up): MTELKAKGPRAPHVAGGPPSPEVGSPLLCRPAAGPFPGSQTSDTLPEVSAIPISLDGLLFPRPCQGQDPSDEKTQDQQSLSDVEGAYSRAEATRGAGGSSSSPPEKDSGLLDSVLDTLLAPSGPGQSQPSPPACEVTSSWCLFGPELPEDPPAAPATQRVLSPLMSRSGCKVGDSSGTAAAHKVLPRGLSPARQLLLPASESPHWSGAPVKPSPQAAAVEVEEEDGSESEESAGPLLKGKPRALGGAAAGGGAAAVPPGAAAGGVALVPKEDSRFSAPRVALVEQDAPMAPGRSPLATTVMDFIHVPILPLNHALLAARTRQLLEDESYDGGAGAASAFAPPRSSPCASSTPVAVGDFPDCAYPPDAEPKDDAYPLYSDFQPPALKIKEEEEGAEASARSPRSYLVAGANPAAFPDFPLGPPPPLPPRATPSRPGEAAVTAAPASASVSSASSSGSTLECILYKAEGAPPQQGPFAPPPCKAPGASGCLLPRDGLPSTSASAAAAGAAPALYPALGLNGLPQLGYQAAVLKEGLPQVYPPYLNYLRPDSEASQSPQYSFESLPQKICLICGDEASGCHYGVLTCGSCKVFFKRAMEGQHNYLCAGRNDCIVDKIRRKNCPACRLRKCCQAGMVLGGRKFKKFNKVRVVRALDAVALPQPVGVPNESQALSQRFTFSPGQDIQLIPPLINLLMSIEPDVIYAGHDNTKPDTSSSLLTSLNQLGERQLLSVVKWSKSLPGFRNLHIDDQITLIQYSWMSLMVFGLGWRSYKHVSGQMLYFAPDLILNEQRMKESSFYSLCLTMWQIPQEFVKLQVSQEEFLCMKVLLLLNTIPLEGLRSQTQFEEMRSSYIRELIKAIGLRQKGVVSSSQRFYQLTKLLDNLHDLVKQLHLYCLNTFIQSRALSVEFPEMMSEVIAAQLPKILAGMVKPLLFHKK
Thyrotropin-releasing hormone receptor (Homo sapiens), sequence (P34981 whole entry, looked up): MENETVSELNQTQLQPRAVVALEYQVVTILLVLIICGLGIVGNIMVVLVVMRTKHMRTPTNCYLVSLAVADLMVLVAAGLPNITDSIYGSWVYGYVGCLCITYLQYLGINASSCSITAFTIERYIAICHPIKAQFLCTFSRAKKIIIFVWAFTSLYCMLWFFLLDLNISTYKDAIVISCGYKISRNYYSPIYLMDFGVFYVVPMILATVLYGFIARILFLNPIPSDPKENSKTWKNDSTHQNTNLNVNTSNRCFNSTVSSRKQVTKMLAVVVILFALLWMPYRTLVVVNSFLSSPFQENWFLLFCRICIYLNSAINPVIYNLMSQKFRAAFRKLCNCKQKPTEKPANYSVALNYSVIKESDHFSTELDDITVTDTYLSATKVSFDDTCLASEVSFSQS

NCCC(O)(P(=O)(O)O)P(=O)(O)O
inactive: Potency [1] | Potency [2] | Potency [3] | outcome [4] | outcome [5] | Potency [6]

COc1ccc(S(=O)(=O)Nc2nnc(CC(C)C)s2)cc1
inactive: Potency [1] | Potency [2] | Potency [3] | outcome [4] | outcome [7] | outcome [5] | outcome [8] | Potency [9] | Potency [6]

O=C1CCC(C2CCCCC2)CC1
inactive: Potency [1] | Potency [2] | Potency [10] | outcome [4] | outcome [8] | Potency [9] | Potency [6]

NNS(=O)(=O)c1ccc(Oc2ccc(S(=O)(=O)NN)cc2)cc1
inactive: Potency [1] | Potency [2] | Potency [10] | outcome [7] | outcome [5] | outcome [8] | Potency [9] | Potency [6]

O=C(O[C@@H](C(=O)O)[C@@H](OC(=O)c1ccccc1)C(=O)O)c1ccccc1
inactive: Potency [1] | Potency [2] | Potency [3] | outcome [4] | outcome [7] | outcome [5] | Potency [6]

Cc1nnc(SCC2=C(C(=O)O)N3C(=O)[C@@H](NC(=O)Cn4cnnn4)[C@H]3SC2)s1
inactive: Potency [1] | Potency [2] | Potency [3] | outcome [7] | outcome [5] | outcome [8] | Potency [9] | Potency [6]

Cc1ccc([N+](=O)[O-])c(N)c1
active: Potency [2] 59.6 µM
inactive: Potency [1] | Potency [3] | outcome [4] | outcome [7] | outcome [8] | Potency [9]

OCCN(CCO)c1ccccc1
inactive: Potency [1] | Potency [2] | Potency [3] | outcome [4] | outcome [7] | outcome [5] | outcome [8] | Potency [9] | Potency [6]

COC(=O)C(C)O (stereo unspecified)
inactive: Potency [1] | Potency [2] | Potency [3] | outcome [4] | outcome [7] | outcome [5] | outcome [8] | Potency [9] | Potency [6]

CCCCCCCCCCCCCCCCOP(=O)([O-])OCC[N+](C)(C)C
inactive: Potency [1] | Potency [2] | Potency [10] | outcome [4] | Potency [6]

CCN(CC)CCOc1ccc(Cc2ccccc2)cc1
inactive: Potency [1] | Potency [2] | Potency [3] | outcome [7] | outcome [5]

CC1=C(O)C(=O)OC1C (stereo unspecified)
inactive: Potency [1] | Potency [2] | Potency [3] | outcome [4] | outcome [5] | outcome [8] | Potency [9]

CN(C)C(=O)NC1(c2ccccc2)CCN(CCC[C@]2(c3ccc(Cl)c(Cl)c3)CCCN(C(=O)c3ccccc3)C2)CC1
inactive: activation [1] -5.56% [at 19 µM] | activity change, negative = inhibition [2] -8.48% [at 18.9 µM] | activity change, negative = cytotoxicity [3] 3.74% [at 19 µM] | activity change, negative = cytotoxicity [7] 2.25% [at 15.8 µM]

N#CSCC(=O)O
inactive: Potency [1] | Potency [2] | Potency [3] | outcome [4] | outcome [7] | outcome [5] | Potency [6]

CC(C)=CCC[C@](C)(O)[C@@H]1CC=C(C)CC1
inactive: Potency [1] | Potency [2] | Potency [3] | outcome [7] | outcome [5] | Potency [6]

O=C(O)C(=O)Cc1c[nH]c2ccccc12
inactive: Potency [1] | Potency [2] | Potency [3] | outcome [4] | outcome [7] | outcome [5] | outcome [8] | Potency [9] | Potency [6]

CN(C)Cc1ccccc1
inactive: Potency [1] | Potency [2] | Potency [3] | outcome [4] | outcome [8] | Potency [9] | Potency [6]

O=CCCc1ccccc1
inactive: Potency [1] | Potency [2] | Potency [3] | outcome [4] | outcome [7] | Potency [6]

O=C(Cl)c1cccc([N+](=O)[O-])c1
inactive: Potency [1] | Potency [2] | Potency [3] | outcome [4] | outcome [7] | outcome [5] | Potency [6]

O=Cc1ccc(F)c(Br)c1
inactive: Potency [1] | Potency [2] | Potency [3] | outcome [4] | outcome [5] | outcome [8] | Potency [9] | Potency [6]

CCOc1ccc(NC(N)=O)cc1
inactive: Potency [1] | Potency [2] | Potency [3] | outcome [4] | outcome [7] | outcome [5] | outcome [8] | Potency [9] | Potency [6]

CCN(CC)C(=O)N(CC)CC
inactive: Potency [1] | Potency [2] | Potency [3] | outcome [7] | outcome [5] | Potency [6]

OCc1ccccc1O
inactive: Potency [1] | Potency [2] | Potency [3] | outcome [4] | outcome [7] | outcome [5] | outcome [8] | Potency [9] | Potency [6]

CCOC(=O)c1cc(=O)c2c(OCC(COc3cccc4oc(C(=O)OCC)cc(=O)c34)OC(=O)[C@@H](N)CCCCN)cccc2o1
inactive: Potency [1] | Potency [2] | Potency [3] | outcome [4] | outcome [7] | outcome [5] | Potency [6]

CS(=O)(=O)c1ccc([C@@H](O)[C@@H](CF)NC(=O)C(Cl)Cl)cc1
inactive: Potency [1] | Potency [2] | Potency [3] | outcome [4] | outcome [7] | outcome [5] | outcome [8] | Potency [9]

Cc1c[nH]c(=S)[nH]c1=O
inactive: Potency [1] | Potency [2] | Potency [3] | outcome [4] | outcome [7] | Potency [6]
